# From the supplement of paper PMC13094657
# ± gives the standard deviation of the averaged measurements.
# Assays:
# MDA-MB-231 [1] = experiment: cell viability relative to vehicle unstimulated control (fraction); higher = more viable cells; conditions: pre-treatment time: 18 h then 24 h IFNg/TNF
# MDA-MB-231 [2] = experiment: kynurenine production, fold change vs DMSO IFNg/TNF control; higher = more kynurenine produced (less inhibition); conditions: pre-treatment time: 18 h then 24 h IFNg/TNF
# Summary of the method: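 MDA-MB-231 cells were seeded in 96-well plates at 7 × 10^4/well and, 24 h later, pre-treated for 18 h with each natural product in 0.1% DMSO. They were then stimulated for 24 h at 37°C with IFNγ (1 U/ml) and TNF (6.25 ng/ml). Supernatants were treated with trichloroacetic acid and p-dimethylaminobenzaldehyde and read at 492 nm against 0–100 μM standards. Kynurenine production is expressed as fold change over cytokine-stimulated vehicle wells on the same plate and, in the first screening round, averaged across duplicate plates.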
# 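Wherever cell viability relative to vehicle unstimulated control is given: viability of the cells left after supernatant collection, read with Deep Blue dye added for 4 h, as absorbance at 570 nm minus 600 nm.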
Compound,cell viability (MDA-MB-231 [1]),kynurenine production (MDA-MB-231 [2])
CC1(C)CC[C@]2(C(=O)O[C@@H]3O[C@H](CO)[C@@H](O)[C@H](O)[C@H]3O)CC[C@]3(C)C(=CC[C@@H]4[C@@]5(C)CC[C@H](O[C@@H]6O[C@H](C(=O)O)[C@@H](O)[C@H](O)[C@H]6O[C@@H]6O[C@H](CO)[C@@H](O)[C@H](O)[C@H]6O)C(C)(C)[C@@H]5CC[C@]43C)[C@@H]2C1 [Ginsenoside Ro] (compound dose: 10 uM),0.928 ± 0.091,1.05 ± 0.091
C=C1C(OC(C)=O)C(OC(C)=O)C(OC(=O)c2cccnc2)C(C)(C)C=CC(C)C(OC(C)=O)C2(O)CC(C)(OC(C)=O)C(OC(=O)c3ccccc3)C2C1OC(C)=O (configuration not stated) [Pepluanin A] (compound dose: 10 uM),1.11 ± 0.017,0.806 ± 0.06
O=C(OCC1=C[C@@H](O)[C@@H]2C=CO[C@@H](O[C@@H]3O[C@H](CO)[C@@H](O)[C@H](O)[C@H]3O)[C@H]12)c1ccc(O)cc1 [Agnuside] (compound dose: 10 uM),1.08 ± 0.039,0.864 ± 0.17
C[C@H]1[C@H](C)CC[C@]2(C(=O)O)CC[C@]3(C)C(=CC[C@@H]4[C@@]5(C)CC[C@H](O)C(C)(C)[C@@H]5CC[C@]43C)[C@H]12 [Ursolic acid] (compound dose: 10 uM),0.973 ± 0.015,0.891 ± 0.21
CC1(C)C[C@@H](O)[C@]2(C)CC[C@]3(C)C(=CC[C@@H]4[C@@]5(C)CC[C@H](O)[C@](C)(CO)[C@@H]5CC[C@]43C)[C@@H]2C1 [Soyasapogenol B] (compound dose: 10 uM),1.02 ± 0.018,0.744 ± 0.025
COc1cc2c(=O)c3c(O)c([C@@H]4O[C@H](CO[C@@H]5OC[C@](O)(CO)[C@H]5O)[C@@H](O)[C@H](O)[C@H]4O)c(O)cc3oc2cc1O [Polygalaxanthone III] (compound dose: 10 uM),1 ± 0.048,1.01 ± 0.037
CC(=O)OCC1=CO[C@@H](OC(=O)CC(C)C)[C@H]2C1=C[C@H](OC(=O)CC(C)(C)OC(C)=O)[C@]21CO1 [Acevaltrate] (compound dose: 10 uM),0.474 ± 0.047,0.171 ± 0.011
C=C1C[C@@]23CC[C@H]4[C@@](C)(CCC[C@@]4(C)C(=O)O)[C@@H]2CC[C@@H]1C3 [Kaurenoic acid] (compound dose: 10 uM),1.006 ± 0.0069,0.878 ± 0.12
CC(=O)OC1CCC2(C)C(CCC3(C)C2CC=C2C4C(C)C(C)CCC4(C(=O)O)CCC23C)C1(C)C (configuration not stated) [Ursolic acid acetate] (compound dose: 10 uM),1.11 ± 0.14,0.771 ± 0.053
CC1=CCC2C[C@H]1C2(C)C [(1R)-α-Pinene] (compound dose: 10 uM),0.932 ± 0.081,0.79 ± 0.12
CC(C)C1=CC2=CC[C@@H]3[C@](C)(CCC[C@@]3(C)C(=O)O)[C@H]2CC1 [Abietic acid] (compound dose: 10 uM),1.08 ± 0.025,0.803 ± 0.22
C[C@@H]1O[C@@H](O[C@H]2[C@H](OC(=O)[C@]34CCC(C)(C)C[C@H]3C3=CC[C@@H]5[C@@]6(C)C[C@H](O)[C@H](O[C@@H]7O[C@H](CO)[C@@H](O)[C@H](O)[C@H]7O)[C@@](C)(CO)[C@@H]6CC[C@@]5(C)[C@]3(C)C[C@H]4O)OC[C@H](O)[C@@H]2O)[C@H](O)[C@H](O)[C@H]1O[C@@H]1OC[C@@H](O)[C@H](O[C@@H]2OC[C@](O)(CO)[C@H]2O)[C@H]1O [Polygalacin D] (compound dose: 10 uM),0.821 ± 0.05,0.382 ± 0.056
CC(=O)O[C@@H](C[C@@H](C)C1=C2C[C@H](O)[C@H]3[C@@]4(C)CCC(=O)C(C)(C)[C@@H]4CC[C@]3(C)[C@@]2(C)CC1=O)[C@H]1OC1(C)C [Alisol C 23-acetate] (compound dose: 10 uM),0.975 ± 0.008,0.989 ± 0.024
COC(=O)[C@@H]1C[C@@]23C4=C(CC[C@@H]5CN6C[C@@H](C)[C@@H](C[C@@H](OC(C)=O)[C@@]52COC(C)=O)[C@]63O)CC[C@@H]41 [Yuzurimine] (compound dose: 10 uM),1.04 ± 0.029,0.756 ± 0.07
C=C(C)C(=O)O[C@H]1CC2=C[C@@H](C/C(C)=C/[C@H]3OC(=O)C(=C)[C@H]13)OC2=O [Deoxyelephantopin] (compound dose: 10 uM),0.768 ± 0.041,0.117 ± 0.06
C[C@@H]1O[C@@H](O[C@H]2[C@H](O[C@H]3CC[C@@]4(C)[C@@H](CC[C@]5(C)[C@@H]4CC=C4[C@@H]6CC(C)(C)CC[C@]6(C(=O)O[C@@H]6O[C@H](CO[C@@H]7O[C@H](CO)[C@@H](O)[C@H](O)[C@H]7O)[C@@H](O)[C@H](O)[C@H]6O)CC[C@]45C)[C@]3(C)CO)OC[C@H](O)[C@@H]2O)[C@H](O)[C@H](O[C@@H]2O[C@H](CO)[C@@H](O)[C@H](O)[C@H]2O)[C@H]1O [Macranthoidin A] (compound dose: 10 uM),0.901 ± 0.011,1.08 ± 0.014
